An excerpt weighted towards active compounds, which were near 10% of everything screened.
GLS inh = blocks human kidney-isoform glutaminase activity. Potency, µM (highest dose often 45.5 µM), without a hit: top-dose activity change, negative = inhibition, actives largely listed as inhibitors. GLS enzymatic activity, qHTS titration. AID 624170. hit rate 0.21% among 410,000. O94925; note: % is set by controls: 0 for no effect and ±100 for the full control effect
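Read-out is an Amplex red fluorescence increase coupled through glutamate oxidase and HRP, measured before and after 30 min room-temperature incubation. hKGA is in 45 mM KH2PO4 (pH 8.2) with 0.02% Tween-20; glutamine added as 1mM solution.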
G9a block = G9a (human) methyltransferase inhibition; G9a H3K9 monomethylation, AlphaScreen, 2 h; AID 504332; hit rate 8.8% among 350,000; Potency, µM (series often up to 102 µM), inactives show top-dose activity, negative = inhibition, most hits filed as inhibitors; note: % is set by controls: 0 for no effect and ±100 for the full control effect; nearly all actives have a fitted effect of over 75% in size
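Readings reflect AlphaScreen signal from monomethyl-H3K9 antibody detection. HMT at 20 nM; substrate b-H3K9 500 nM; cofactor SAM 20 uM; 2 h RT reaction; compounds tested as titrations in qHTS with 15 min preincubation.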
HP1b chromo inh = blocks HP1-beta chromodomain binding to methylated histone tails. AlphaScreen HP1-beta / biotin-H3K9me3 peptide binding. P83916. AID 540317. Potency, µM (series often up to 114 µM), for the others: top-dose activity change, negative = inhibition, usual class: inhibitors. hit rate 0.56% among 390,000; note: nearly all actives have a fitted effect of over 70% in size
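AlphaScreen: HP1-beta (50 nM) preformed 30 min with biotin-H3(1-18)K9me3 peptide (50 nM) in PBS pH 7.4, 0.01% Tween-20. Compound added for 30 min at RT, then streptavidin donor/nickel chelate acceptor beads (10 ug/mL) for 30 min.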
JMJD2A Tudor inh = JMJD2A Tudor domain (human) inhibition; hit rate 4.4% among 390,000; O75164; Potency, µM (series often up to 114 µM), without a hit: top-dose activity change, negative = inhibition, most hits filed as inhibitors; AlphaScreen JMJD2A-Tudor / H3K4me3 peptide binding; note: % is set by controls: 0 for no effect and ±100 for the full control effect; nearly all actives have a fitted effect of over 50% in size
Target sequence (O75164 whole entry, looked up, the tested form may be a part): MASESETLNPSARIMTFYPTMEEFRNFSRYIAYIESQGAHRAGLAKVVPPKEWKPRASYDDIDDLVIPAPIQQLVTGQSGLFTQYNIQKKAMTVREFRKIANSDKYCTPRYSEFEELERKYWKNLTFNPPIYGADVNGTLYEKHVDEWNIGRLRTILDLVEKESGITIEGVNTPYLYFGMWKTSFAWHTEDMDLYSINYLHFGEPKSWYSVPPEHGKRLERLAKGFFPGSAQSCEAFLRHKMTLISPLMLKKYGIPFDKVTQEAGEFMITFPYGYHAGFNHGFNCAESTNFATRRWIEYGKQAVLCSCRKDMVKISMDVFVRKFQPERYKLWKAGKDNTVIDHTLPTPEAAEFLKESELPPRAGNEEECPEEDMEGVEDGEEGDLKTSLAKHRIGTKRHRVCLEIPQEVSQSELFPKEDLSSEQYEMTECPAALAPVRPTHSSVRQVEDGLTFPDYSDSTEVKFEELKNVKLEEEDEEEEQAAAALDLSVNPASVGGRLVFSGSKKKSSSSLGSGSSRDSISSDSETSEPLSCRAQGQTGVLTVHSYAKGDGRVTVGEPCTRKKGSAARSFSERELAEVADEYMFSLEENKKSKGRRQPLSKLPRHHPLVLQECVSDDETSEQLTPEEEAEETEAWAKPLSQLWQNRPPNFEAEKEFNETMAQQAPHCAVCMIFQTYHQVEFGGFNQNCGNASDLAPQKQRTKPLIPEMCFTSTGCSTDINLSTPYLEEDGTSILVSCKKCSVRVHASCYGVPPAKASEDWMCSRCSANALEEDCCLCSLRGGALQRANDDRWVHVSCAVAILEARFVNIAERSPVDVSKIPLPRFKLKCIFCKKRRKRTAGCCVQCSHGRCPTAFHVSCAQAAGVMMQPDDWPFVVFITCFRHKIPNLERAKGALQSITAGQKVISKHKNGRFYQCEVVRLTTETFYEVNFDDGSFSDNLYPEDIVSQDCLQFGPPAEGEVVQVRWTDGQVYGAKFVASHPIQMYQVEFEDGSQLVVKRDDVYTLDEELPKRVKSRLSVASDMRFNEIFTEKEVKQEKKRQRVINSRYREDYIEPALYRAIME
BAZ2B block = BAZ2B (human) inhibition; Q9UIF8; hit rate 4.4% among 360,000; Potency, µM (titrated, usually from 114 µM), for inactives: top-dose activity change, negative = inhibition, actives largely listed as inhibitors; AlphaScreen BAZ2B-H3K14Ac peptide displacement; note: % is set by controls: 0 for no effect and ±100 for the full control effect; nearly all actives have a fitted effect of over 60% in size
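BAZ2B 50 nM plus b-H3(5-23)K14Ac 50 nM, PBS pH 7.4/0.01% Tween-20, 30 min RT; compound added (max 110 uM), 30 min RT; streptavidin donor/Ni-chelate acceptor beads 10 ug/mL final, 20 min dark; AlphaScreen read.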
L3MBTL1 block = inhibitors of human L3MBTL1. hit rate 0.66% among 230,000. Potency, µM (doses to about 57.1 µM), inactives show top-dose activity, negative = inhibition, actives largely listed as inhibitors. AlphaScreen L3MBTL1–H3K9me1 peptide binding. Q9Y468; note: % is set by controls: 0 for no effect and ±100 for the full control effect; nearly all actives have a fitted effect of over 60% in size
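First, the protein-peptide complex forms for 30 min at room temperature (L3MBTL1 50 nM, biotinylated H3K9me1 peptide 75 nM). Next, compounds are pin-transferred and incubated 30 min. Finally, AlphaScreen beads are added and read after 30 min.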
* marks the source's active call; other numbers are inactive results; ? = inconclusive; nt = no result given; ! = not active in a repeat; [ ] = dose if it differs, or a comment. Calls come from the whole dose curve; as a rule, active = well fitted curve in the direction sought with a large enough effect; inconclusive = small, poorly fitted or top-dose-only effect, or another doubt; inactive = no such curve, though single readings can be large; an effect the other way counts as inactive or inconclusive. Potency is the fitted concentration of half-maximal effect.

SMILES	GLS inh	G9a block	HP1b chromo inh	JMJD2A Tudor inh	BAZ2B block	L3MBTL1 block
CN1CC[C@]23c4c5ccc(O)c4OC2C(O)CCC3[C@H]1C5 (stereo partly drawn)	54%[99.4 µM]	nt	nt	nt	nt	nt
CCC[C@@](C)(COC(N)=O)COC(=O)NC(C)C	nt	19%[21.5 µM]	nt	nt	nt	nt
CN1CC[C@@]2(C)c3cc(O)ccc3N(C)[C@@H]12	?	nt	?	4µM*!	nt	nt
CCOc1ccc(-c2nc3ccc(-c4nc5ccc(N6CCN(C)CC6)cc5[nH]4)cc3[nH]2)cc1	nt	13µM*	nt	nt	nt	nt
C/C(CC(c1ccccc1)c1c(O)c2ccccc2oc1=O)=N\Nc1ccc([N+](=O)[O-])cc1[N+](=O)[O-] (stereo not drawn)	19%	14µM*	?	35µM*	35µM*	nt
Oc1ccc(Br)cc1CN1CCN(c2ccccc2)CC1	23%	-20%[12.7 µM]	40%	-18%	-6%	nt
CCC1C2CC3C4N(C)c5ccccc5[C@]45CC(C2C5O)N3C1O (stereo partly drawn)	nt	-3%[2.33 µM]	nt	nt	nt	nt
C[C@H](N)Cc1cnc[nH]1	nt	-39%[59 µM]	nt	nt	nt	nt
COc1ccc2[nH]c3c(c2c1)CCN1C(=O)C(CC(=O)NCc2cccc(C(F)(F)F)c2)C[C@H](C(=O)N2CCCCC2)[C@@]31C (stereo partly drawn)	1%	nt	-4%	?	nt	-3%
O=C(O)c1ccccc1C(=O)O	3%	1%[0.501 µM]	97%	-12%	?	6%
O=C(Cc1ccccc1)N1CCN(Cc2cccnc2)CC1	0%	6.3µM*	-45%	4.5µM*	32µM*	nt
C[N+]1(C)CCC(OC(=O)C(c2ccccc2)c2ccccc2)CC1	1%	6.7µM*!	17%	?	nt	nt
NC1CC1c1ccccc1 (stereo not drawn)	nt	36%[59 µM]	nt	nt	nt	nt
[Cl-].[Cl-].[Hg+2]	-109%	1.3µM*	nt	nt	nt	nt
OCc1cnc[nH]1	6%	12µM*!	10%	?	-24%	4%
COc1ccc(NC(=O)c2ccco2)cc1NC(=O)COc1cc(C)cc(C)c1	-1%	-32%[59 µM]	41%	-16%	-24%	nt
CC(C)(C)c1ccc(OCC(=O)Nc2ccc(Cl)cc2C(=O)c2ccccc2)cc1	10%	-27%[59 µM]	23%	-9%	-4%	nt
Cc1ccc2c(c1)[C@@H]1CN(C)CC[C@H]1N2	43%	3%[12.7 µM]	nt	nt	nt	nt
Cc1ccc(C)c(CN2C(=O)c3ccccc3S(=O)(=O)c3ccc(C(=O)N4CCCCCC4)cc32)c1	6%	-10%[59 µM]	14%	-24%	?	nt
Cc1cccc(C)c1OCc1n[nH]c(=S)n1N	5%	1.8µM*	-18%	18µM*	?	3%
COc1cc(C)c(CN2CCN(c3ccccc3)CC2)cc1C	21%	?	-58%	3.2µM*	?	-14%
COc1cccc(CSc2nc(-c3ccccc3OC)nc3c2Cc2c(CO)cnc(C)c2O3)c1	-3%	?	8%	-33%	-34%	nt
O=C(CO)[C@@H](O)C(O)[C@@H](O)CO (stereo partly drawn)	-8%	nt	nt	nt	nt	nt
COc1cc(N)ccc1Cc1ccc(N)cc1OC	-3%	-20%[59 µM]	-14%	79µM*	nt	-16%
Cc1ccc2c(c1)C1CN(C)CCC1N2C(=O)c1cccnc1Cl (stereo not drawn)	0%	nt	37%	-2%	-13%	nt
SMILES	GLS inh	G9a block	HP1b chromo inh	JMJD2A Tudor inh	BAZ2B block	L3MBTL1 block
C/C(=N\Nc1ccccc1)c1c(O)n(-c2ccccc2)c(=O)[nH]c1=O	-13%	50µM*	35%	4%	-17%	-8%
CCOP(=O)(/C(C#N)=C(\C)O)c1ccccc1 (stereo not drawn)	21%	?	43%	?	-16%	11%
O=C(O)[C@H]1[C@H]2CN[C@H](C(=O)O)[C@H]21	nt	8%[59 µM]	nt	nt	nt	nt
COc1ccc(CC(=O)N(CCN(C)C)CC2CCCN(Cc3ccccc3F)C2)cc1 (stereo not drawn)	2%	nt	28%	-16%	20%	25%
CC(C)OC(=O)c1c(N)n(Cc2ccco2)c2nc3ccccc3nc12	-6%	3.5µM*	67%	12%	-12%	8%
CCOC(=O)c1ccc2c(c1)N(CC)C(=O)c1ccccc1S2	-6%	45µM*	24%	-3%	-7%	nt
COc1ccc(OCc2n[nH]c(=S)n2Cc2ccco2)cc1	?	2.8µM*	?	?	?	nt
O=C(CN1C(=O)CN=C(c2ccccc2)c2ccccc21)NCc1ccco1	2%	?	9%	-27%	?	20µM*
O=C(N/N=C/c1c(O)n(Cc2ccccc2)c(=O)[nH]c1=O)c1ccncc1	4%	-37%	18%	?	50µM*	nt
NNC(=O)c1nn(-c2ccccc2)cc1O	nt	4%	nt	nt	-32%	?
CC1(O)C[C@]2(C)N(O)C3CCCC[C@@H]3N2O1 (stereo partly drawn)	9%	?	21%	-7%	6%	-6%
COc1ccc(N2CCN(CCCN)CC2)cc1	43%	nt	?	10µM*	nt	nt
C=C1[C@@H]2C[C@@]3([C@H]1O)[C@H]1C[C@@H]4[C@@]5(C)CC[C@H](O)[C@]4([C@H]1N(CC)C5)[C@H]3C[C@H]2O	nt	21%[21.5 µM]	nt	nt	nt	nt
COc1ccc2c(C(=O)c3ccc(Cl)cc3)c(C)n(CC(=O)O)c2c1	-7%	nt	nt	nt	nt	nt
CN1C(=O)N(C)C(=O)C2(Cc3cc(NC(=O)c4ccccc4Cl)ccc3N3CCCC32)C1=O (stereo not drawn)	2%	nt	41%	?	-11%	nt
COC(=O)C(O)(c1ccc(NC(=O)Oc2ccccc2)cc1)C(F)(F)F (stereo not drawn)	-2%	12%[59 µM]	32%	-6%	6%	-7%
CC(C)n1cnc2c(C(=O)N[C@H]3CN4CCC3CC4)cc(Cl)cc21	nt	28%[59 µM]	nt	nt	nt	nt
Cn1cc(/C=C2\C(=O)NC(=O)N(c3ccccc3)C2=O)c2ccccc21	?	-1%	137%	-32%	-21%	nt

Screening results deposited in PubChem by National Center for Advancing Translational Sciences (NCATS).
